The test system of the assay is Roseburia intestinalis. Nature of the assay: growth AUC relative to DMSO control (median of replicates) (fraction); higher = more growth (less inhibition), active = hit call of the paper. The note with it: 20 µM; 24 h. The essentials: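 Gut bacterial monocultures in mGAM were treated with 20 µM compound (1% DMSO) and grown anaerobically at 37 °C in round-bottom 96-well plates from OD600 0.05. OD600 was read hourly for 24 h, with the minimum OD set to 0. Area under the growth curve was normalised to the plate median of solvent-only wells, or to row and column medians on the industrial chemical plate. Each value is the median of three biological replicates, each grown on a separate day.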
For `O=C1C2CC=CCC2C(=O)N1SC(Cl)(Cl)Cl` (stereo not drawn), the “growth AUC” value was 1.01 (inactive).
With `CCOc1cc(C(C)(C)C)ccc1C1COC(c2c(F)cccc2F)=N1` (stereo not drawn) the figure was 0.948 (inactive); with `O=C(O)CCCOc1ccc(Cl)cc1Cl`, 0.966 (inactive); with `Oc1ccc(C(c2ccc(O)cc2)(C(F)(F)F)C(F)(F)F)cc1`, 0.661 (active).
With `CCNc1nc(NC(C)C)nc(SC)n1` the figure was 1.02 (inactive).
With `CCC(C)(c1ccc(O)cc1)c1ccc(O)cc1`, the “growth AUC” value was 0.947 (inactive).
Turning to `CCOCN(C(=O)CCl)c1c(C)cccc1CC`, the “growth AUC” value was 1.01 (inactive).
For the molecule `Cc1[nH]c(=O)n(C(C)(C)C)c(=O)c1Cl`, the “growth AUC” value is 0.986 (inactive).
With `N#Cc1nn(-c2c(Cl)cc(C(F)(F)F)cc2Cl)c(N)c1C(F)(F)F` the figure was 0.698 (active).
For `CNC(=O)Oc1ccccc1C(C)C`, the “growth AUC” value was 1.06 (inactive).
To `CCOP(=S)(OCC)SCSc1ccc(Cl)cc1` belongs 0.939 (inactive); to `Clc1c(Cl)c(Cl)c(Cl)c(Cl)c1Cl`, 1.01 (inactive); to `CCOP(=S)(OCC)Oc1cc(C)nc(C(C)C)n1`, 0.984 (inactive).
For the molecule `CCC(C)c1ccccc1OC(=O)NC` (stereo not drawn), the “growth AUC” value is 0.963 (inactive).
To `CC(C)(C)c1ccc(CCOc2ncnc3ccccc23)cc1` belongs 0.901 (inactive).
To `CN(C)C(CSS(=O)(=O)c1ccccc1)CSS(=O)(=O)c1ccccc1` belongs 1.02 (inactive); to `CCOP(=S)(OCC)SCS(=O)(=O)CC`, 0.947 (inactive); to `COP(=S)(NC(C)C)Oc1ccccc1C(=O)OC(C)C` (stereo not drawn), 0.938 (inactive).

Source of the values: the supplement of paper PMC12669032.
